Assay results: the supplement of paper PMC5641865, “A screen for kinase inhibitors identifies antimicrobial imidazopyridine aminofurazans as specific inhibitors of the Listeria monocytogenes PASTA kinase PrkA” (The Journal of Biological Chemistry, 2017)
Structures can show the parent of a compound that is named as a salt. ± gives the standard deviation of the averaged measurements.
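Further: End-point A600 read in BHI broth at 37 °C with 2% DMSO, inhibition computed as (1 − OD with compound plus ceftriaxone ÷ OD with ceftriaxone only) × 100.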

What follows are compounds tested on Listeria monocytogenes 10403S (assay: growth inhibition relative to ceftriaxone-alone control; higher = stronger potentiation of ceftriaxone growth inhibition). Conditions: 10 µM; ceftriaxone 1 ug/ml; 12 h.
`Cc1ccc(NC(=O)c2ccoc2)cc1-c1ccc(C(=O)NCC2CC2)cc1` gave a growth inhibition of 16.8 ± 3.1%.
With `Cc1[nH]c(/C=C2\C(=O)Nc3ccccc32)c(C)c1CCC(=O)O` the growth inhibition was 98.7 ± 2.4%.
In the case of `CCc1cc2c(cc1N1CCC(N3CCOCC3)CC1)C(C)(C)c1[nH]c3cc(C#N)ccc3c1C2=O`, the growth inhibition is reported as -2.85 ± 9.2%.
`CC(C)(C)c1cc(NC(=O)Nc2ccc(-c3cn4c(n3)sc3cc(OCCN5CCOCC5)ccc34)cc2)no1` [Quizartinib (AC220)] showed a growth inhibition of 35.5 ± 10%.
Work on `COc1cccc(-n2cnc3c(N/N=C/c4ccncc4)ncnc32)c1` yielded a growth inhibition of -10.6 ± 15%.
`Cc1ccc(NC(=O)c2ccc(CN3CCN(C)CC3)cc2)cc1Nc1nccc(-c2cccnc2)n1` [Imatinib Mesylate] gave a growth inhibition of 29.9 ± 17%.
`CC1=C(C(=O)Nc2ccc3[nH]ncc3c2)C(c2ccc(Cl)c(Cl)c2)CC(=O)N1` (stereo not drawn) gave a growth inhibition of -13 ± 9.9%.
In the case of `CC(C)(O)CC(=O)NCCn1ccc2ncnc(Nc3ccc(Oc4cccc(C(F)(F)F)c4)c(Cl)c3)c21`, the growth inhibition is reported as 98.62 ± 0.75%.
`c1ccc(Oc2ccc(Nc3ncc(-c4ccccc4)o3)cc2)cc1` was tested, and the growth inhibition was -0.487 ± 1.7%.
`Fc1ccc(-c2ncn(C3CCNCC3)c2-c2ccnc(Oc3ccc(F)c(F)c3)n2)cc1` was tested, and the growth inhibition was 10.7 ± 16%.
`Cc1cc(C(=O)NOCCO)c(Nc2ccc(I)cc2F)n(C)c1=O` was tested, and the growth inhibition was 13.2 ± 5.6%.
Compound `CC(C)(C)c1cnc(CSc2cnc(NC(=O)C3CCNCC3)s2)o1` has a growth inhibition of 29.5 ± 24%.
In the case of `CN(C)C1CCN(C(=O)c2ccc(NC(=O)Nc3ccc(-c4nc(N5CCOCC5)nc(N5CCOCC5)n4)cc3)cc2)CC1`, the growth inhibition is reported as 22.7 ± 7.4%.
`Cc1cn(-c2cc(NC(=O)c3ccc(C)c(Nc4nccc(-c5cccnc5)n4)c3)cc(C(F)(F)F)c2)cn1` [Nilotinib (AMN-107)] was tested, and the growth inhibition was 46.8 ± 3.8%.
`CCCS(=O)(=O)Nc1ccc(F)c(C(=O)c2c[nH]c3ncc(-c4ccc(Cl)cc4)cc23)c1F` [Vemurafenib (PLX4032)] showed a growth inhibition of -29.7 ± 26%.
Work on `CCc1cccc(CC)c1/C=C/c1cncc(C(=O)NC)c1` yielded a growth inhibition of 14.6 ± 2.7%.
For `CNC(=O)c1cc(Oc2ccc(NC(=O)Nc3ccc(Cl)c(C(F)(F)F)c3)cc2)ccn1` [Sorafenib (Nexavar)], the growth inhibition was 98.7 ± 1.8%.
For `CC(C)c1ccc2c(c1)NC(=O)/C2=N/Nc1ccc(S(N)(=O)=O)cc1`, the growth inhibition was -0.275 ± 0.88%.
Compound `O=C1Nc2ccc(C(=O)c3ccco3)cc2C1=Cc1cc(Cl)c(O)c(Cl)c1` has a growth inhibition of 13.9 ± 4.5%.
Work on `CS(=O)(=O)CCNCc1ccc(-c2ccc3ncnc(Nc4ccc(OCc5cccc(F)c5)c(Cl)c4)c3c2)o1` [Lapatinib Ditosylate (Tykerb)] yielded a growth inhibition of 42 ± 16%.
Work on `N#Cc1cccc(Nc2nccc(-c3cnn4ncccc34)n2)c1` yielded a growth inhibition of -0.568 ± 0.54%.
Compound `Cc1cc(Cl)cc2c1NC(=O)C2=NNc1ccc(S(N)(=O)=O)cc1` has a growth inhibition of -9.29 ± 7.3%.
`c1cnn2ncc(-c3ccnc(NCCCN4CCOCC4)n3)c2c1` showed a growth inhibition of -2.97 ± 0.54%.
`O=C(Nc1n[nH]c2nc(-c3ccc(O)cc3)c(Br)cc12)C1CC1` showed a growth inhibition of -9.15 ± 4.2%.
Work on `COc1ccc2ncn(-c3cc(O[C@H](C)c4ccccc4C(F)(F)F)c(C(N)=O)s3)c2c1` yielded a growth inhibition of 0.811 ± 11%.
With `CN1CCN(C2CCN(C(=O)Nc3cc(Oc4ccc(NC(=O)C5(C(=O)Nc6ccc(F)cc6)CC5)c(F)c4)ccn3)CC2)CC1` [Golvatinib (E7050)] the growth inhibition was 48.7 ± 37%.
Work on `Nc1nc(Nc2ccc(S(N)(=O)=O)cc2)nn1C(=O)c1c(F)cccc1F` yielded a growth inhibition of 27.6 ± 6.5%.
In the case of `CCn1c(-c2nonc2N)nc2c(C#CC(C)(C)O)ncc(OCC3CCNCC3)c21`, the growth inhibition is reported as 29.8 ± 9.6%.
In the case of `Cn1cc(-c2ccc3nnc(Sc4ccc5ncccc5c4)n3n2)cn1`, the growth inhibition is reported as 18 ± 20%.
In the case of `CCOc1ccc2c(-c3ccnc(Nc4cccc(C(F)(F)F)c4)n3)cnn2n1`, the growth inhibition is reported as -8.14 ± 6.9%.
`Cn1cc(-c2ccc3nnc(C(F)(F)c4ccc5ncccc5c4)n3n2)cn1` was tested, and the growth inhibition was 17.1 ± 33%.
In the case of `COc1cc2ncn(-c3cc(OCc4ccccc4Cl)c(C(N)=O)s3)c2cc1OC`, the growth inhibition is reported as -6.56 ± 0.46%.
With `CS(=O)(=O)Nc1ccc(N/C=C2\C(=O)Nc3ccccc32)cc1` the growth inhibition was -14.6 ± 19%.
`CC(=O)Nc1cccc(C#Cc2cncnc2Nc2ccc(OCc3cccc(F)c3)c(Cl)c2)c1` gave a growth inhibition of -15 ± 2.5%.
`Nc1ncnc2c1c(-c1cccc(OCc3ccccc3)c1)cn2C1CC(CN2CCCC2)C1` (stereo not drawn) was tested, and the growth inhibition was 61.4 ± 52%.
In the case of `O=C(O[C@H]1CN[C@H](C#Cc2cc3ncnc(Nc4ccc(OCc5cccc(F)c5)c(Cl)c4)c3s2)C1)N1CCOCC1`, the growth inhibition is reported as 14.3 ± 11%.
`CNC(=O)c1cc(COc2nnc(Nc3ccc(Cl)cc3)c3ccoc23)ccn1` [Telatinib (BAY 57-9352)] gave a growth inhibition of 22.8 ± 32%.
Compound `CCN1CCN(c2ccc(Nc3cc(N(C)C(=O)Nc4c(Cl)c(OC)cc(OC)c4Cl)ncn3)cc2)CC1` has a growth inhibition of 12.2 ± 5.4%.
